The sample as a whole holds a higher share of hits than the screen did.
12-hLO inh: qHTS Assay for Inhibitors of 12-hLO (12-human lipoxygenase) | Polyunsaturated fatty acid lipoxygenase ALOX12 (Homo sapiens), P18054 | purified 12-hLO, xylenol orange hydroperoxide absorbance | Potency, µM (top dose mostly 57.1 µM), inactives show at the highest dose activity change, negative = inhibition, usual class: inhibitors | hit rate 0.12% among 150,000 | AID 1452, 2008; further: nearly all actives have a fitted effect of over 55% in size
Target sequence (P18054 whole entry, looked up): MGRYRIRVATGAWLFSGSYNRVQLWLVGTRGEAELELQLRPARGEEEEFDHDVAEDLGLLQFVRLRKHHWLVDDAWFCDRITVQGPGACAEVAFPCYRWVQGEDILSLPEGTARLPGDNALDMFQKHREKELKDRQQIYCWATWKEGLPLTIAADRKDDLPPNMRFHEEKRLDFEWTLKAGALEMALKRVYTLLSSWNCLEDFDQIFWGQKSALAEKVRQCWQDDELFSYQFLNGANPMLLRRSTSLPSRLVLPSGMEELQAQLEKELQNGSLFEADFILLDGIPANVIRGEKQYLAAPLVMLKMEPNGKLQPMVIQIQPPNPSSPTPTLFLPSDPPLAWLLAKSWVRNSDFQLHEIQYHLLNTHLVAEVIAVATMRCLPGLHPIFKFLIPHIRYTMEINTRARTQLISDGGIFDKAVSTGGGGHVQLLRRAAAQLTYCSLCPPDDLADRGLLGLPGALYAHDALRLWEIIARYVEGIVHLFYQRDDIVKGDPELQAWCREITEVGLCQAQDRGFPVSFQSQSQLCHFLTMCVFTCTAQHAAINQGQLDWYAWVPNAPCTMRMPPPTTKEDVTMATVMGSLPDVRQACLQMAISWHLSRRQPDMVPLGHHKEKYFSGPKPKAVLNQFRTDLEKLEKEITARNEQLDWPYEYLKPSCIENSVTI
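150 nM 12hLO, 25 mM Hepes pH 7.0 + 0.01% Triton X-100; cpd preinc 15 min RT; 40 uM arachidonic acid, 30 min RT; Fe-XO 30 min; A573/A405 ratio as read-out.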
ALOX15B inhib: qHTS Assay for Inhibitors of 15-hLO-2 (15-human lipoxygenase 2) | Polyunsaturated fatty acid lipoxygenase ALOX15B (Homo sapiens), O15296 | purified 15hLO-2, xylenol orange hydroperoxide absorbance | hit rate 0.56% among 110,000 | Potency, µM (doses to about 57.1 µM), without a hit: at the highest dose activity change, negative = inhibition, hits mostly inhibitors; further: nearly all actives have a fitted effect of over 60% in size
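Read-out: hydroperoxide product oxidises ferrous iron, measured as xylenol orange complex via the 573-to-405 nm absorbance ratio after 30 min. Reaction: 50 nM enzyme, 15 min compound preincubation, 45 uM arachidonic acid, 90 min RT, Hepes pH 7.5 with Triton X-100.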
The depositor's hits bear a star; ? = inconclusive; · = not tested or not shown; [ ] = dose if it differs, or a comment. The call rests on the fitted dose curve; in most records, active means well fitted curve in the direction sought with a large enough effect; inconclusive means small, poorly fitted or top-dose-only effect, or another doubt; inactive means no such curve, though single readings can be large; an effect the other way counts as inactive or inconclusive. On the % scale 0 is the no-effect control and ±100 the full control effect; potency means the concentration at half of the fitted maximal effect.

SMILES	12-hLO inh	ALOX15B inhib
CCOC(=O)c1c(-c2ccc(C)o2)csc1NC(=S)NC(=O)N(C)C	?	25µM*
C=CCOc1ccc(C2NC(=S)NC(C)=C2C(=O)c2ccccc2)cc1OC (stereo not given)	-24%	·
CCOc1cc(/C=C2/C(=O)N(c3ccccc3)N=C2C)ccc1OC(=O)c1cccs1	-6%	?
COc1cc(-c2[o+]c3cc(O)cc(O)c3cc2O)cc(O)c1O	-18%[11.4 µM]	-9%[11.4 µM]
Oc1cc(CN2COc3ccccc32)c(O)cc1CNC1CCCCC1	10%[11.4 µM]	3.2µM*
S=C1NCCc2ccccc2C1c1ccccc1Cl (stereo not given)	-27%	·
O=c1c2ccccc2sn1-c1ccc(S(=O)(=O)N2CCCC2)cc1	?	0.4µM*
COc1cc([C@@H]2c3cc4c(cc3[C@@H](O[C@@H]3O[C@H]5CO[C@@H](C)O[C@@H]5[C@@H](O)[C@H]3O)[C@@H]3COC(=O)[C@@H]23)OCO4)cc(OC)c1O	-7%	6%
CN1CCN(C(c2cccnc2)c2ccc3cccnc3c2O)CC1 (stereo not given)	1.6µM*	73%
CCc1cccc(NC(=O)CSC2=NS(=O)(=O)c3ccccc32)c1	0%	5µM*
Cn1ncc2c(Cl)ncnc21	-3%[11.4 µM]	-5%[11.4 µM]
O=C(O)c1cc(S(=O)(=O)N2CCOCC2)ccc1N1CCOCC1	-2%	-2%
Cc1ccccc1-n1c(C)cc(/C=N/NC(=O)c2ccncc2)c1C	-4%	0%
Nc1ccc(O)cc1C(=O)OCC(=O)C12CC3CC(CC(C3)C1)C2	?	5µM*
Nc1ccc(-c2ccc(N)c(O)c2)cc1O	-6%	-23%
Cc1cccc(C)c1-n1c(C)cc(/C=N/NC(N)=S)c1C	?	20µM*
CCc1nnc(NS(=O)(=O)c2ccc(NC(=S)NC(=O)/C=C/c3ccc(C(C)C)cc3)cc2)s1	16µM*	25µM*
COc1ccc(CNC(=S)Nc2cc(C)ccc2C)cc1	-15%	?
CC#CCN1c2ccccc2[C@]23C[C@@H](C(=O)OC)N(S(=O)(=O)c4ccc(Br)cc4)C2=NC(C(=O)OC)=C(C(=O)OC)[C@H]13	-2%[11.4 µM]	·
Cc1ccc(/C=C2\SC(=S)N(CC(=O)Nc3ncc(Cc4ccccc4Cl)s3)C2=O)cc1	-3%	13µM*
COc1ccc(NC(=S)NCCc2c[nH]c3ccc(OC)cc23)c(OC)c1	-22%	?
CC1=CC2=NC(=O)/C(=C\c3ccc(-c4cccc(Cl)c4)o3)C(=N)N2O1	0%	·
CC[n+]1c(/C=C2/C=C(C)CC(C)(C)C2)sc2ccc(OC)cc21	-28%	25µM*
N#C/C(=C\c1ccc(O)c(O)c1)C(=O)OCCc1cccs1	?	13µM*
Cc1ccc(/C=C2/SC(=S)N(CC(=O)Nc3ncc(Cc4ccc(C)cc4)s3)C2=O)cc1	8%	?
SMILES	12-hLO inh	ALOX15B inhib
O=C(O)[C@H]([C@H]1NCCS1)N1Cc2ccccc2C1	-4%[11.4 µM]	-4%[11.4 µM]
CC(NC(=O)/C(C#N)=C/c1ccc(Cl)c([N+](=O)[O-])c1)c1ccccc1 (stereo not given)	-25%	·
C=CC(=O)OCCCCCCOC(=O)C=C	1%	3%
CC(C)NS(=O)(=O)c1ccc(NC(=S)NC(=O)c2ccc(-c3ccccc3)cc2)cc1	?	20µM*
CC[n+]1c(/C=C2\C=C(C)CC(C)(C)C2)sc2ccccc21	-25%	25µM*
CCOC(=O)Cc1csc(SCn2nnc3ccccc3c2=O)n1	4%	-2%
COc1ccc(OC)c(C2CC(=O)N3CN(c4ccccc4)CSC3=C2C#N)c1 (stereo not given)	?	10µM*
CC1CCC(C(C)C)C2=C1C(C#N)(C#N)C(C#N)(C#N)C(c1ccccc1)N2 (stereo not given)	-28%	10µM*
Cc1c(C(C)(C)C)c(C=S)n2ccccc12	-18%	16µM*
CCOC(=O)C1=C(c2ccccc2)NC(=S)NC1c1cc([N+](=O)[O-])ccc1OC (stereo not given)	-20%	25µM*
Cc1ccc(S(=O)(=O)Oc2cc(S(=O)(=O)O)cc3cc(S(=O)(=O)O)cc(N)c23)cc1	3%[11.4 µM]	3%[11.4 µM]
CCCCCCCCCC(=O)N[C@@H](CN1CCOCC1)[C@@H](O)c1ccccc1	-3%	22%
COc1cc(C(=O)O)ccc1O	0%	·
CC1(C)O[C@H]2[C@@H](O1)[C@@H](On1nnc3ccc(Cl)cc31)O[C@@H]2[C@@H]1COC(C)(C)O1	-2%[11.4 µM]	-4%[11.4 µM]
COc1ccccc1C(=O)NC(=S)Nc1ccc(N2CCCC2)cc1	-1%	·
Clc1ccc(OCCSc2ncccn2)cc1	-3%	4%
Nc1ccn([C@H]2O[C@H](CO)[C@@H]3[O][Sn]([c]4ccccc4)([c]4ccccc4)[O][C@H]32)c(=O)n1	1%[11.4 µM]	-2%[11.4 µM]
NCc1nnn(Cc2ccccc2)c1N	3%[11.4 µM]	1%[11.4 µM]
Cc1cccc(OCCn2c(S(=O)(=O)O)nc3ccccc32)c1	-1%	-4%
O=[N+]([O-])c1ccc(N/N=C/c2c[nH]c3ccccc23)cc1	-21%	?
COc1ccc2c(c1)[n+]([O-])c(/C(C)=N/NC(N)=S)c(C)[n+]2[O-]	3%[11.4 µM]	-3%[11.4 µM]
Oc1c(Cl)cc(Cl)cc1Sc1cc(Cl)cc(Cl)c1O	?	6.3µM*
CC(=O)N1CCN(c2ccc(NC(=O)c3ccc(C)cc3)cc2)CC1	-4%	1%
Cc1ccc(NC(=O)c2ccc(Cl)c(N3C(=O)C=CC3=O)c2)cc1	?	0.32µM*
NS(=O)(=O)c1nc(S(=O)(=O)O)c2[nH]cnc2n1	-3%[11.4 µM]	2%[11.4 µM]
SMILES	12-hLO inh	ALOX15B inhib
COCCn1c(=O)c(-c2cc(F)cc(F)c2)nc2cnc(N3CCN(C)CC3)nc21	·	1%
Cc1cc(CCC(=O)O)c(C)cc1CCC(=O)O	0%	-1%
CCOC(=O)C1=C(C)NC(C)=C(C(=O)OC)[C@H]1c1cccc(Cl)c1Cl	-5%	-5%
CC#CCN1c2ccccc2[C@]23C[C@@H](C(=O)OC)N(S(=O)(=O)c4ccc([N+](=O)[O-])cc4)C2=NC(C(=O)OC)=C(C(=O)OC)[C@H]13	1%[11.4 µM]	·
Cc1ccc2nc(/C(C#N)=C\c3ccc(N4CCOCC4)o3)[nH]c2c1	-29%	·
CN1CCN(c2ncc3nc(-c4cc(F)cc(F)c4)c(=O)n(CCC#N)c3n2)CC1	·	20µM*
COC(=O)c1ccccc1S(=O)(=O)N1CCc2nc(-c3ccc(OC)cc3C)c3c(c2C1)CO[C@@H](c1ccccc1)C3	-3%[11.4 µM]	·
N#Cc1c(Sc2ncc(C(F)(F)F)cc2Cl)nsc1C/C=N\OCc1ccccc1Br	-13%	13µM*
C[N+]1=C(/C=C/Nc2ccccc2Cl)C(C)(C)c2ccccc21	0%	·
COC(=O)C1=C(C(=O)OC)[C@@H]2N(C)c3ccc(OC)cc3[C@@]23C[C@@H](C(=O)OC)N(S(=O)(=O)c2c(C)noc2C)C3=N1	-7%[11.4 µM]	·
S=C(NCCC(c1ccccc1)c1ccccc1)Nc1ccc(Cl)cc1	?	25µM*
Cc1ccc(NC(=O)CN2C(=O)S/C(=C\c3cc(C)n(C)c3C)C2=O)cc1	-11%	16µM*
OC(CNCc1ccccc1)Cn1ccc2ccccc21 (stereo not given)	0%	·
CN1CCN(c2ncc3nc(-c4ccccc4)c(=O)n(C4CC4)c3n2)CC1	·	20%
Cc1nc(NC2CCCCC2)c2nc(-c3ccccc3)n(CCCN3CCOCC3)c2n1	2%	13%
N#C/C(=C/c1ccc(N2CCCCCC2)o1)c1ccc(Cl)cc1	?	7.9µM*
O=C(O)c1c[nH]c2cc(OCc3ccccc3)ccc2c1=O	-11%[11.4 µM]	2%[11.4 µM]
CSC(N)=NCCC[C@@H](N)C(=O)O	-4%	-3%
COc1cccc(C(=O)NC(=S)Nc2ccc(N3CCCC3)cc2)c1	16µM*	13µM*
OC[C@@H]1O[C@@H](n2cnc3c(N[C@@H]4C[C@@H]5CC[C@H]4C5)ncnc32)[C@@H](O)[C@H]1O	-5%	3%

Bioassay records: PubChem BioAssay, National Center for Advancing Translational Sciences (NCATS)
